High-throughput results (PubChem BioAssay)
This is one part of a sample in which hits are shown more often than they occur.
IDE exosite inh – displaces the probe from the exo-site of human IDE | AID 1259349 | P14735 | purified IDE, FL-6b probe fluorescence polarization; active compounds read low | z-score at 20 µM | 6.3% of 17,000 active;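 active means z-score of -3 or lower, meaning strong loss of probe binding signal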;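 further: His-tagged human IDE residues 42-1019 made in E. coli with 30 nM FL-6b probe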
Each line names hits and unclear results; the compound was inactive in the other large screens.

C[C@H]1COCc2cnnn2CC[C@H](Cc2ccccc2)C(=O)N1	none
Cc1ccc(-c2ccc([C@@H]3[C@H](CO)N4C(=O)CN(C(=O)NC(C)C)C[C@@H]34)cc2)cc1	none
CCS(=O)(=O)N1CCCCN2[C@@H](CO)[C@H](c3ccc(-c4ccccc4F)cc3)[C@@H]2C1	none
O=C(C1CCCC1)N1CC(=O)N2[C@H](CO)[C@H](c3ccc(-c4ccccc4F)cc3)[C@@H]2C1	IDE exosite inh -3.6
CCC(=O)N[C@@H]1CC[C@H](CC(=O)NCc2ccccc2F)O[C@H]1CO	none
COc1ccc(C#Cc2ccc([C@H]3[C@@H](CO)N4C(=O)CN(C(=O)C5CCOCC5)C[C@H]34)cc2)cc1	none
N#C[C@H]1[C@@H](c2ccccc2-c2ccccc2)[C@@H](CO)N1C(=O)NC1CCCC1	none
O=C(CC1CC1)N1CC(=O)N2[C@@H](CO)[C@H](c3ccc(C#Cc4ccccc4)cc3)[C@@H]2C1	IDE exosite inh -11
COCC#Cc1ccc([C@@H]2[C@@H](CO)N3CCCCN(Cc4cncnc4)C[C@@H]23)cc1	none
N#C[C@H]1[C@H](c2ccc(-c3ccccc3F)cc2)[C@@H](CO)N1C(=O)C1CCC1	none
CN(C)CC(=O)N1CCCCN2[C@H](C1)[C@H](c1ccc(/C=C/c3ccccc3)cc1)[C@@H]2CO	IDE exosite inh -7.3
CCS(=O)(=O)N1CCCCN2[C@H](CO)[C@H](c3ccc(-c4ccccc4)cc3)[C@H]2C1	none
CC(=O)N1CC(=O)N2[C@H](CO)[C@@H](c3ccc(-c4ccncc4)cc3)[C@@H]2C1	none
Cc1ccccc1S(=O)(=O)N1CCCCN2[C@H](C1)[C@H](c1ccc(-c3cccnc3)cc1)[C@@H]2CO	none
O=C1CNC[C@@H]2[C@H](c3ccc(C4=CCCCC4)cc3)[C@@H](CO)N12	none
COCC#Cc1ccc([C@H]2[C@H](CO)N3CCCCN(S(=O)(=O)c4ccccc4F)C[C@@H]23)cc1	none
CO[C@H]1CN(C)C(=O)c2cc(NC(=O)C3CC3)ccc2OC[C@H](C)N(Cc2cc(F)ccc2F)C[C@@H]1C	none
O=C(Cc1ccncc1)N1CC(=O)N2[C@H](CO)[C@H](c3ccc(Br)cc3)[C@@H]2C1	none
COc1ccccc1NC(=O)N1C[C@H](O)COC[C@@H]2O[C@H](CC(=O)NCCc3ccncc3)CC[C@H]21	none
O=C(CN1CCOCC1)N1CC[C@H]2[C@H](CO)Nc3ccc(Br)cc3[C@H]21	none
CN1C(=O)c2cc(NC(=O)Cc3cccs3)ccc2OC[C@H]2O[C@H](CC(=O)NCCc3ccncc3)CC[C@H]21	none
CCCC#Cc1ccc([C@@H]2[C@H]3CN(C(=O)Cc4cccnc4)CC(=O)N3[C@H]2CO)cc1	IDE exosite inh -4.3
O=C(CN1CCOCC1)N1CCCCN2[C@H](C1)[C@H](c1ccc(C#Cc3ccccc3F)cc1)[C@@H]2CO	IDE exosite inh -6.1
C/C=C/c1ccc([C@H]2[C@@H](CO)N3CCCCN(C(=O)C4CCCC4)C[C@@H]23)cc1	none
Cc1ccccc1-c1ccc([C@@H]2[C@H](CO)N3CCCCN(S(C)(=O)=O)C[C@@H]23)cc1	IDE exosite inh -10.3
c1cncc(-c2ccc(C3[C@@H]4CN(Cc5ccc6c(c5)OCO6)C[C@H]3N4)cc2)c1 (stereo partly specified)	none
COc1cccc(C#Cc2ccc([C@@H]3[C@H](CO)N4C(=O)CN(C(=O)Cc5cccnc5)C[C@@H]34)cc2)c1	IDE exosite inh -4.1
COc1ccc(-c2ccc([C@H]3[C@@H](CO)N4C(=O)CN(C(=O)C5CCCC5)C[C@H]34)cc2)cc1	IDE exosite inh -7.7
COCCN(C[C@H]1N[C@H](CO)[C@@H]1c1ccc(-c2cccc(C#N)c2)cc1)C(C)=O	none
O=C(Nc1cccc(Cl)c1)N[C@@H]1CC[C@H](CCn2cc(Cc3ccccc3)nn2)O[C@H]1CO	none
C/C=C/c1ccc([C@H]2[C@@H](CN(C)C(=O)CC)N(C(=O)C3CC3)[C@H]2CO)cc1	none
Cc1cccc(-c2ccc([C@@H]3[C@H]4CN(S(=O)(=O)c5cccs5)CCCCN4[C@H]3CO)cc2)c1	none
O=C(C[C@H]1C[C@H]2c3cc(NC(=O)c4ccc5c(c4)OCO5)ccc3O[C@H]2[C@H](CO)O1)NCCN1CCCCC1	none
CCCC#Cc1ccc([C@@H]2[C@@H](CO)N3C(=O)CN(C(=O)c4ccccn4)C[C@@H]23)cc1	none
O=C(c1ccccn1)N1CC(=O)N2[C@@H](CO)[C@H](c3ccc(C#Cc4ccccc4)cc3)[C@@H]2C1	IDE exosite inh -9.7
CN1CCCCN2[C@H](C1)[C@@H](c1ccc(/C=C/c3ccccc3)cc1)[C@@H]2CO	none
COc1ccccc1-c1ccc([C@@H]2[C@H](C#N)N(C(=O)C3CCC3)[C@H]2CO)cc1	none
O=C(CC1CC1)N1CC(=O)N2[C@H](CO)[C@@H](c3ccc(C#Cc4ccc(F)cc4)cc3)[C@@H]2C1	none
CN(C)CC(=O)N1[C@H](C#N)[C@H](c2ccc(-c3ccccc3F)cc2)[C@H]1CO	none
COc1ccccc1-c1ccc([C@H]2[C@H](C#N)N(C(=O)C3CCC3)[C@H]2CO)cc1	IDE exosite inh -8.1
